Rows were chosen to be rich in hits. Some 3.1% of all compounds tested hit in one or more screens of this group.
RAD52 anneal inh = RAD52 (human) annealing inhibition; P43351; recombinant RAD52 DNA annealing, FRET fluorescence; inhibition, % at 18.7 µM; actives 0.46% (n = 360,000); AID 651710;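 active = every replicate showing at least 50% inhibition; inconclusive = mean inhibition at least 50% but not in every replicate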
MLL AF4-AF9 inh = MLL-AF4/AF9 protein interaction inhibition; P42568; AlphaScreen, biotin-AF4 peptide binding to FLAG-AF9; inhibition, % at 10 µM; actives 0.47% (n = 350,000); AID 651704;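 active = every replicate reaching a set inhibition limit, whatever the replicate mean, cut at about 25% in these data; inconclusive = mean inhibition reaches that limit but some replicates miss it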
Target sequence (P42568 whole entry, looked up): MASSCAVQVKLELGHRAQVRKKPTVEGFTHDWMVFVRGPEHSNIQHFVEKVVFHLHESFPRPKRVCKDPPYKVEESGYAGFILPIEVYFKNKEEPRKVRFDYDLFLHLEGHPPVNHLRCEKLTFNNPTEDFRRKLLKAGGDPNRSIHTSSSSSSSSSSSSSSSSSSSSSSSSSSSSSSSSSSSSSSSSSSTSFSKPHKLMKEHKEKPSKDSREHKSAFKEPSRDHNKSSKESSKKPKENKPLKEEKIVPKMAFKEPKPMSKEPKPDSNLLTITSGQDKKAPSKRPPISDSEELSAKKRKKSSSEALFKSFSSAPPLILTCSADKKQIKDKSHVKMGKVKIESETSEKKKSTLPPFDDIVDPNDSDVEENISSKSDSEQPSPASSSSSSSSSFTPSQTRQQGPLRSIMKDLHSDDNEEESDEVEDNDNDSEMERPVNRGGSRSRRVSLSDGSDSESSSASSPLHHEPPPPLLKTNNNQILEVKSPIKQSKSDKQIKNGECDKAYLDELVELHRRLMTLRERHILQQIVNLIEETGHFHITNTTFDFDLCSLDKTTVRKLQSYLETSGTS
dFosB act = enhances mouse delta FosB homodimer DNA binding; actives 0.99% (n = 340,000); AID 493131; P13346; purified delta FosB, TAMRA-CDK5 oligo fluorescence polarization; percent of positive-control signal above neutral wells; activation, % at 25 µM;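 active = mean activation above about 17%, with every replicate also reaching it, limit read from the data, passing the limit was not always enough; inconclusive = only one of the two conditions met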
DENV2 CPE = inhibitors of DENV2 cytopathic effect; actives 1.7% (n = 350,000); DENV2-infected cells, cytopathic effect rescue, plate reader; CPE inhibition, % at 9.99 µM; in the data active = CPE inhibition above about 20%, passing the limit was not always enough; inconclusive = no clear call, values can overlap the other calls; tested in BHK-21 cells
RAD54 branch = blocks human RAD54 Holliday junction branch migration | AID 602329 | inhibition, % at 10.4 µM | Q92698 | actives 0.14% (n = 360,000) | FAM/BHQ fluorescence;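 active = mean normalized replicate activity at least 40 and at least half of replicates scoring 40 or more; inconclusive = only one of the two criteria met; inactive = mean below 40 and under half of replicates reaching 40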;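 note: inhibitors cause a drop in the FAM fluorescence signal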
GSIS activator = primary screen for activators of insulin secretion dependent on glucose, INS-1E cells, GLuc reporter luminescence | INS-1E GLuc reporter insulin secretion, 2-3 h | actives 0.61% (n = 370,000) | activation, % at 16.6 µM;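 active = lowest replicate activation of at least 40%, so every replicate reaches that level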
A number is an active result; i = inactive; ? = inconclusive; nt = no result shown; ! = not confirmed by another sample.

SMILES | RAD52 anneal inh | MLL AF4-AF9 inh | dFosB act | DENV2 CPE | RAD54 branch | GSIS activator
O=C(Nc1ccccc1F)N1CCCCN2[C@H](C1)[C@@H](c1ccc(C#Cc3cccnc3)cc1)[C@@H]2CO | i | i | nt | i | i | i
C[C@@H]1CN([C@H](C)CO)C(=O)Cc2cc(NC(=O)Nc3ccc4c(c3)OCO4)ccc2O[C@H]1CN(C)Cc1ccc2c(c1)OCO2 | i | i | nt | i | i | i
CC(=O)N(C)C[C@H]1[C@H](c2ccc(-c3ccc(F)cc3)cc2)[C@@H](CO)N1C(C)=O | i | i | nt | 33 | i | i
O=C(CN1C(=O)NC(Cc2c[nH]c3ccccc23)C1=O)NCCc1ccccc1 (stereo unspecified) | i | i | i | i | i | 103
Cc1nnc(NC(=O)c2cccc(S(=O)(=O)N3CCc4ccccc43)c2)s1 | nt | nt | i | nt | i | nt
O=C(c1ccccc1F)N1CC2(C1)[C@@H](c1ccccc1)[C@H](CO)N2CC1CC1 | i | i | nt | 29.6 | nt | i
O=C(C[C@@H]1CC[C@@H]2[C@H](COC[C@H](O)CN2C(=O)c2ccccn2)O1)N1CCN(c2ccccc2)CC1 | i | i | nt | i | i | i
CC[C@]12c3[nH]c4cc(CCC(=O)N(C)C)ccc4c3CCN1C(=O)[C@@H](CC(=O)NCc1ccco1)C[C@@H]2C(=O)N1CCN(C(=O)C2CC2)CC1 | i | i | i | 25 | i | i
CC(=O)c1c(O)c2cccc3c2n(c1=O)CCC3 | i | i | i | i | i | 40.2
C[C@H](CO)N1C[C@H](C)[C@H](CN(C)S(=O)(=O)c2ccc(F)cc2)OCCCC[C@H](C)Oc2ccc(NC(=O)c3ccccc3)cc2C1=O | i | i | nt | 28.3 | i | i
C[C@@H]1CN([C@H](C)CO)C(=O)c2cc(NC(=O)Nc3ccc(C(F)(F)F)cc3)ccc2O[C@H]1CN(C)Cc1ccc(C(=O)Nc2ccccc2N)cc1 | i | i | nt | 22.4 | nt | i
O=C1CCCCn2cc(nn2)COC[C@H](c2ccccc2)N1 | nt | nt | nt | nt | nt | i
CN1C(=O)c2cc(NC(=O)c3cccs3)ccc2OC[C@H]2O[C@@H](CC(=O)NCCN3CCCCC3)CC[C@@H]21 | i | i | nt | i | i | i
O=C(C[C@H]1CC[C@@H]2[C@H](COC[C@H](O)CN2Cc2ccc(Oc3ccccc3)cc2)O1)N1CCCCC1 | i | i | nt | i | i | i
CC=Cc1ccc2n(c1=O)C[C@H]1[C@H](CO)[C@@H](C(=O)NC3CCCCC3)N(CCC)[C@@H]21 (mixture of isomers) | nt | nt | nt | nt | nt | i
C[C@H]1CN([C@@H](C)CO)C(=O)c2cc(NC(=O)C3CCCCC3)ccc2O[C@@H]1CN(C)Cc1ccc(C(F)(F)F)cc1 | i | i | nt | i | i | i
O=C(C[C@H]1CC[C@@H]2[C@H](COC[C@H](O)CN2C(=O)c2ccccc2)O1)N1CCc2ccccc2C1 | i | i | nt | 28 | i | i
COc1ccc(NC(=O)Nc2ccc3c(c2)C(=O)N([C@@H](C)CO)C[C@@H](C)[C@H](CN(C)C(=O)C2CCCCC2)OCCCC[C@H](C)O3)cc1 | i | i | nt | i | i | i
O=C(C[C@@H]1C[C@H]2c3cc(NC(=O)C4CCOCC4)ccc3O[C@H]2[C@@H](CO)O1)NCc1cc(F)ccc1F | i | i | nt | i | i | i
CCCNC(=O)N[C@@H]1CC[C@H](CCn2cc(C3CC3)nn2)O[C@H]1CO | i | i | nt | i | i | i
COc1ccc(NC(=O)Nc2ccc3c(c2)C(=O)N([C@@H](C)CO)C[C@H](C)[C@@H](CN(C)Cc2ccccc2)OCCCC[C@@H](C)O3)cc1 | 55.7 | i | nt | i | i | i
C[C@H](CO)N1C[C@H](C)[C@H](CN(C)C(=O)CC2CC2)Oc2cc(-c3cccnc3)ccc2S1(=O)=O | i | i | nt | i | i | i
CCCC(=O)Nc1ccc2c(c1)C(=O)N(C)C[C@H](OC)[C@H](C)CN(C(=O)CC1CC1)[C@H](C)CO2 | i | i | nt | i | i | i
O=C(C[C@@H]1CC[C@@H]2[C@H](COC[C@@H](O)CN2Cc2cccc(F)c2)O1)NCCc1ccncc1 | i | i | nt | ? | i | i
CC(=O)c1ccc(NC(=O)COC(=O)c2ccccc2Sc2ccccc2C#N)cc1 | i | i | 40 | nt | nt | i
SMILES | RAD52 anneal inh | MLL AF4-AF9 inh | dFosB act | DENV2 CPE | RAD54 branch | GSIS activator
CCS(=O)(=O)N1CCC2(CC1)CN(C(=O)Nc1c(C)noc1C)[C@@H](CO)c1[nH]c3cc(OC)ccc3c12 | i | i | nt | i | nt | i
CN1CCC(N(C)S(=O)(=O)c2ccc(NC(=O)COc3cccc(Cl)c3)cc2)CC1 | i | i | i | i | nt | 64
O=C(CN1C(=O)CCSc2ccc(S(=O)(=O)N3CCCC3)cc21)Nc1ccccc1Cl | i | i | i | i | i | i
C/C=C/c1ccccc1[C@H]1[C@H](C#N)N(c2nc(CC)cs2)[C@H]1CO | i | i | nt | i | nt | i
C[C@@H]1CN([C@@H](C)CO)C(=O)CCCn2cc(nn2)CO[C@@H]1CN(C)S(C)(=O)=O | nt | nt | nt | nt | nt | i
C[C@H](CO)N1C[C@H](C)[C@H](CN(C)S(=O)(=O)c2cn(C)cn2)Oc2c(NC(=O)NC3CCCCC3)cccc2C1=O | i | i | nt | i | i | i
CCOC(=O)C(C)Oc1cccc2c(=O)n(CC(=O)Nc3ccc4c(c3)OCCO4)ccc12 (stereo unspecified) | i | 45 | i | i | i | nt
O=S(=O)(c1cccs1)N1CN(C2CCCCC2)c2nc3ccccc3nc21 | i | i | i | i | i | 80
C[C@@H]1CN([C@@H](C)CO)C(=O)c2cc(N(C)C)ccc2O[C@@H]1CN(C)Cc1ccccc1 | i | i | nt | i | i | i
COc1ccc(CCNCc2ccc(OCc3ccc(Cl)nc3)c(OC)c2)cc1OC | nt | nt | i | nt | i | nt
CC[n+]1c(/C=C/C=C/N(C(C)=O)c2ccccc2)sc2ccccc21 | nt | nt | 43 | nt | i | nt
C[C@@H]1CN([C@@H](C)CO)C(=O)Cc2cc(NC(=O)C3CC3)ccc2O[C@@H]1CN(C)C(=O)Nc1ccc(C(F)(F)F)cc1 | i | i | nt | i | i | i
COCC(=O)N1[C@@H](CO)[C@H](c2ccc(-c3cccc(OC)c3)cc2)C12CN(C(C)=O)C2 | i | i | nt | 30.9 | nt | i
CCCN(CC1CCCO1)C(=O)c1cc(COc2cccc(OC)c2)on1 (stereo unspecified) | i | i | i | i | i | i
C[C@H](CO)N1C[C@H](C)[C@H](CN(C)Cc2cncnc2)Oc2ncc(/C=C/c3ccccc3)cc2C1=O | i | i | nt | i | i | i
C[C@@H]1CN([C@H](C)CO)C(=O)Cc2cc(NS(=O)(=O)c3cccs3)ccc2O[C@H]1CN(C)Cc1ccc(C(=O)Nc2ccccc2N)cc1 | i | i | nt | 39 | nt | i
C[C@@H]1CN([C@@H](C)CO)C(=O)Cc2cc(NC(=O)NC3CCCCC3)ccc2O[C@H]1CN(C)Cc1ccccc1 | i | i | nt | i | i | i
N#Cc1ccc(C(=O)Nc2cc(C3CC3)nn2-c2ccccc2)cc1 | i | nt | i | 22.1 | i | i
O=C(Cc1ccc2c(c1)OCO2)NN=Cc1ccc([N+](=O)[O-])o1 | i | i | i | 61 | i | i
O=C(/C(=N/N=C/c1ccc(O)c(O)c1)c1ccccc1)c1ccccc1 | i | 35.5 | i | i | i | i
CCCN(CC(=O)Nc1ccccc1C)C(=O)C1CCN(S(=O)(=O)c2ccc(C)c(C)c2)CC1 | i | i | nt | 27.0 | i | i

Compound activity (PubChem)
